According to PubChem BioAssay AID1159580 (chemical genetic matrix, 2015):
Out of some 5,500 compounds screened, about 2,000 (36%) were called active. About 18% were inconclusive and are not listed. No stated cut-off is given here; in the data, active means normalized growth mostly below about 0.91 (no sharp cut-off); inconclusive means no clear call, values can overlap the other calls; inactive means mostly above about 0.92. This is one part of the list.

Assay: chemical genetic growth profiling, strain panel (AID 1159580);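 further: tested at 20 µM; growth read once vehicle control cultures reached saturation at 30 °C; 1 = growth at the plate median or of vehicle wells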
Details: growth OD

Measured: normalized growth

CC(C)c1nc(N(C)S(C)(=O)=O)nc(-c2ccc(F)cc2)c1/C=C/[C@@H](O)C[C@@H](O)CC(=O)O
inactive: S. cerevisiae deletion strains, locus YJR075W, strain HOC1, stronger effect = lower value 0.996 | S. cerevisiae deletion strains, locus YKL009W, strain mrt4, stronger effect = lower value 1.01 | S. cerevisiae deletion strains, locus YKL068W, stronger effect = lower value 1.03 | S. cerevisiae deletion strains, locus YKL085W, strain MDH1 (second series), stronger effect = lower value 0.992 | S. cerevisiae deletion strains, locus YKL085W, strain MDH1, stronger effect = lower value 0.992 | S. cerevisiae deletion strains, locus YKL160W, strain elf1, stronger effect = lower value 0.994 | S. cerevisiae deletion strains, locus YKL190W, strain CNB1, stronger effect = lower value 1.01 | S. cerevisiae deletion strains, locus YKR001C, strain vps1, stronger effect = lower value 1.03 | S. cerevisiae deletion strains, locus YKR026C, strain gcn3, stronger effect = lower value 1.02 | S. cerevisiae deletion strains, locus YKR091W, strain srl3, stronger effect = lower value 1.01 | S. cerevisiae deletion strains, locus YLL001W, strain dnm1, stronger effect = lower value 1.03 | S. cerevisiae deletion strains, locus YLL026W, stronger effect = lower value 1.01 | S. cerevisiae deletion strains, locus YLR027C, strain aat2, stronger effect = lower value 1.01 | S. cerevisiae deletion strains, locus YLR039C, strain RIC1, stronger effect = lower value 1.31 | S. cerevisiae deletion strains, locus YLR058C, strain SHM2, stronger effect = lower value 1 | S. cerevisiae deletion strains, locus YLR102C, strain apc9, stronger effect = lower value 1.02 | S. cerevisiae deletion strains, locus YLR221C, strain rsa3, stronger effect = lower value 1.06 | S. cerevisiae deletion strains, locus YLR258W, strain gsy2, stronger effect = lower value 1.01 | S. cerevisiae deletion strains, locus YLR262C, strain YPT6 (second series), stronger effect = lower value 1.1 | S. cerevisiae deletion strains, locus YLR262C, strain YPT6, stronger effect = lower value 1.26 | S. cerevisiae deletion strains, locus YLR268W, strain sec22, stronger effect = lower value 0.994 | S. cerevisiae deletion strains, locus YLR320W, strain mms22, stronger effect = lower value 1.01 | S. cerevisiae deletion strains, locus YLR330W, strain CHS5, stronger effect = lower value 0.999 | S. cerevisiae deletion strains, locus YLR342W, strain FKS1 (second series), stronger effect = lower value 1.03 | S. cerevisiae deletion strains, locus YLR342W, strain FKS1, stronger effect = lower value 1.03 | S. cerevisiae deletion strains, locus YLR357W, strain rsc2, stronger effect = lower value 0.994 | S. cerevisiae deletion strains, locus YLR370C, strain arc18, stronger effect = lower value 1.03 | S. cerevisiae deletion strains, locus YLR371W, strain rom2, stronger effect = lower value 1.01 | S. cerevisiae deletion strains, locus YLR384C, strain iki3, stronger effect = lower value 1 | S. cerevisiae deletion strains, locus YLR418C, strain cdc73, stronger effect = lower value 1 | S. cerevisiae deletion strains, locus YML016C, strain PPZ1, stronger effect = lower value 0.999 | S. cerevisiae deletion strains, locus YML032C, strain rad52, stronger effect = lower value 1.01 | S. cerevisiae deletion strains, locus YML120C, strain ndi1, stronger effect = lower value 1.02 | S. cerevisiae deletion strains, locus YML124C, strain tub3, stronger effect = lower value 0.997 | S. cerevisiae deletion strains, locus YMR058W, strain fet3, stronger effect = lower value 1.02 | S. cerevisiae deletion strains, locus YMR078C, strain ctf18, stronger effect = lower value 1.01 | S. cerevisiae deletion strains, locus YMR125W, strain sto1, stronger effect = lower value 1.02 | S. cerevisiae deletion strains, locus YMR129W, stronger effect = lower value 1.04 | S. cerevisiae deletion strains, locus YMR205C, strain PFK2, stronger effect = lower value 1.02 | S. cerevisiae deletion strains, locus YMR223W, strain ubp8, stronger effect = lower value 1.01 | S. cerevisiae deletion strains, locus YMR231W, strain pep5, stronger effect = lower value 0.958 | S. cerevisiae deletion strains, locus YMR263W, strain SAP30, stronger effect = lower value 0.994 | S. cerevisiae deletion strains, locus YMR307W, strain GAS1, stronger effect = lower value 1.01 | S. cerevisiae deletion strains, locus YNL067W, strain RPL9B, stronger effect = lower value 0.989 | S. cerevisiae deletion strains, locus YNL071W, strain lat1, stronger effect = lower value 1.01 | S. cerevisiae deletion strains, locus YNL128W, strain TEP1, stronger effect = lower value 0.988 | S. cerevisiae deletion strains, locus YNL153C, strain GIM3, stronger effect = lower value 0.989 | S. cerevisiae deletion strains, locus YNL209W, strain ssb2, stronger effect = lower value 1.02 | S. cerevisiae deletion strains, locus YNL233W, strain BNI4, stronger effect = lower value 0.988 | S. cerevisiae deletion strains, locus YNL248C, strain rpa49, stronger effect = lower value 1.02 | S. cerevisiae deletion strains, locus YNL250W, strain rad50, stronger effect = lower value 0.982 | S. cerevisiae deletion strains, locus YNL271C, strain bni1, stronger effect = lower value 0.976 | S. cerevisiae deletion strains, locus YNL298W, strain CLA4, stronger effect = lower value 1.02 | S. cerevisiae deletion strains, locus YNL307C, strain MCK1, stronger effect = lower value 1.02 | S. cerevisiae deletion strains, locus YNL322C, strain KRE1 (second series), stronger effect = lower value 1.03 | S. cerevisiae deletion strains, locus YNL322C, strain KRE1, stronger effect = lower value 1 | S. cerevisiae deletion strains, locus YNR049C, strain mso1, stronger effect = lower value 1.02 | S. cerevisiae deletion strains, locus YNR052C, strain pop2, stronger effect = lower value 0.929 | S. cerevisiae deletion strains, locus YOL006C, strain TOP1, stronger effect = lower value 1.01 | S. cerevisiae deletion strains, locus YOL012C, strain htz1 0.882 | S. cerevisiae deletion strains, locus YOL147C, strain pex11, stronger effect = lower value 1.01 | S. cerevisiae deletion strains, locus YOR001W, strain rrp6, stronger effect = lower value 1.01 | S. cerevisiae deletion strains, locus YOR061W, strain CKA2, stronger effect = lower value 0.994 | S. cerevisiae deletion strains, locus YOR069W, strain VPS5, stronger effect = lower value 1.01 | S. cerevisiae deletion strains, locus YOR070C, strain gyp1, stronger effect = lower value 1.01 | S. cerevisiae deletion strains, locus YOR080W, strain dia2, stronger effect = lower value 1.01 | S. cerevisiae deletion strains, locus YOR083W, strain WHI5, stronger effect = lower value 0.996 | S. cerevisiae deletion strains, locus YOR106W, strain vam3, stronger effect = lower value 1.02 | S. cerevisiae deletion strains, locus YOR136W, strain idh2, stronger effect = lower value 1 | S. cerevisiae deletion strains, locus YOR144C, strain elg1, stronger effect = lower value 1 | S. cerevisiae deletion strains, locus YOR184W, strain ser1, stronger effect = lower value 0.997 | S. cerevisiae deletion strains, locus YOR265W, strain rbl2, stronger effect = lower value 1.01 | S. cerevisiae deletion strains, locus YOR270C, strain vph1, stronger effect = lower value 0.975 | S. cerevisiae deletion strains, locus YOR290C, strain snf2, stronger effect = lower value 1 | S. cerevisiae deletion strains, locus YOR316C, strain cot1, stronger effect = lower value 1.01 | S. cerevisiae deletion strains, locus YPL051W, strain arl3, stronger effect = lower value 1.02 | S. cerevisiae deletion strains, locus YPL055C, strain LGE1, stronger effect = lower value 0.998 | S. cerevisiae deletion strains, locus YPL078C, strain atp4, stronger effect = lower value 1.02 | S. cerevisiae deletion strains, locus YPL106C, strain sse1, stronger effect = lower value 1.03 | S. cerevisiae deletion strains, locus YPL240C, strain hsp82, stronger effect = lower value 0.992 | S. cerevisiae deletion strains, locus YPL241C, strain CIN2, stronger effect = lower value 1.01 | S. cerevisiae deletion strains, locus YPR119W, strain clb2, stronger effect = lower value 0.998 | S. cerevisiae deletion strains, locus YPR141C, strain kar3, stronger effect = lower value 1.01 | S. cerevisiae deletion strains, locus YPR163C, strain tif3, stronger effect = lower value 1.01 | S. cerevisiae deletion strains, locus YPR167C, strain met16, stronger effect = lower value 1 | S. cerevisiae deletion strains, strain wtn01, stronger effect = lower value 1 | S. cerevisiae strains, strain wild type, stronger effect = lower value 0.994
active: S. cerevisiae deletion strains, locus YLL041C, strain sdh2, stronger effect = lower value 0.9 | S. cerevisiae deletion strains, locus YLR113W, strain HOG1, stronger effect = lower value 0.232 | S. cerevisiae deletion strains, locus YNL183C, strain NPR1, stronger effect = lower value 0.0704 | S. cerevisiae deletion strains, locus YOR231W, strain MKK1, stronger effect = lower value 0.124 | S. cerevisiae deletion strains, locus YPL256C, strain CLN2, stronger effect = lower value 0.162
